Screens: PubChem, National Center for Advancing Translational Sciences (NCATS)
The full list was thinned out, with hits kept by preference.
Pf Dd2 inh: qHTS Primary assay for Inhibitors of Plasmodium falciparum Dd2 growth in vitro. P. falciparum Dd2 growth, SYBR Green, 72 h. Potency, µM (top dose mostly 28.9 µM), inactives show at the highest dose activity, negative = inhibition, actives largely listed as inhibitors. actives 4.3% (n = 120,000); active = well fitted inhibition curve with a large enough effect;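 note: plate controls were DMSO vehicle for no effect and reference drug for full effect; nearly all actives have a fitted effect of over 65% in size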
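Readout: SYBR Green fluorescence, 485 nm excitation, 535 nm emission, after ~16 h lysis at 37C. Before that, Dd2-infected red cells (2.5% hematocrit) grew 72 h with compound, 29 uM top final concentration.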
Starred values were filed as active, the others as inactive; i = inactive; ! = not confirmed by another sample; [ ] = dose if it differs, or a comment. Potency is the fitted concentration of half-maximal effect.

SMILES	Pf Dd2 inh
Cc1cccc(N2CCN(C(=O)c3cnn(-c4cccc(Cl)c4C)c3C3CCNCC3)CC2)c1C	11µM*
CCC(=O)C1=C(c2ccc(F)cc2)N(C(=O)CC)n2cnnc2S1	4.5µM*
Cc1cc(C(=O)N[C@H](C)c2onc(-c3cccnc3)c2C(=O)O)no1	9%[44.1 µM]
COCc1nnc2n1CCC(NC(=O)COc1ccc(Cl)cc1)CC2 (stereo not given)	9%
Cc1nc(N2CCC(NC(=O)Cc3cccc(F)c3)CC2)cc(C(F)(F)F)n1	-1%
O=C1N[C@H](CCC(=O)N2CCN(Cc3ccccc3)CC2)C(=O)Nc2ccccc21	-8%
Cc1sc2cc(C(=O)NC3CC3)[nH]c2c1CN1CCCCC1	-7%
COc1cccc(-c2cc3c(=O)n(CCNC(=O)c4ccccc4F)ccn3n2)c1	13µM*
O=C(c1ccccc1F)N1CCC(Oc2cccnc2)C1 (stereo not given)	3%
COc1cccc(CN2CCc3c(cc(C(=O)Nc4cc(OC)cc(OC)c4)n3C)C2)c1	8.9µM*
CN(Cc1cc(=O)c2cc(C(N)=O)ccc2[nH]1)Cc1n[nH]c2c1CCCCC2	i
Cc1ccc2c(c1)-c1c(c(C(=O)N3CCN(c4cc(Cl)ccc4C)CC3)nn1C)CS2	10µM*
O=C(c1ccco1)N1CCN(C(=O)c2cnn(-c3cccc(F)c3)c2C2CCNCC2)CC1	2%
CCOc1ccc(-c2nnc(SCC(=O)NCCc3ccc(OC)c(OC)c3)nc2-c2ccc(OCC)cc2)cc1	-26%
CCC1c2nccn2CCCN1C(=O)Cc1ccc(OC)cc1 (stereo not given)	7.1µM*
COc1ccc(Br)cc1CNC(=O)CSc1n[nH]c(-c2ccccc2)n1	3%
CN(C)c1ccc(C(CNC(=O)c2ccc(C(C)(C)C)cc2)N2CCCC2)cc1 (stereo not given)	6.3µM*
CSc1cccc(NC(=O)c2ccc3c(c2)c(C)c(C)n3Cc2ccc(F)cc2)c1	10µM*
Cc1ccc(OCC(=O)c2ccc3c(c2)N(CCCC(=O)NCC2CC2)C(=O)CO3)cc1C	-14%
O=C(CC1CCCCC1)Nc1cccc(-c2nnc3n2CCCC3)c1	-7%
CN(C)c1ccc(-c2noc([C@@H]3CCCN3Cc3ccc(CO)o3)n2)cn1	7.9µM*
O=C(c1ccc2c(c1)N(Cc1ccc(Cl)cc1)C(=O)c1ccccc1S2(=O)=O)N1CCN(Cc2ccccc2)CC1	i
O=C(C[C@@H]1C[C@H]2O[C@H](CNC3CCC3)[C@@H](O)[C@H]2O1)N1CCC(F)(F)C1	i
Cc1noc(C)c1[S+](=O)([O-])N1CCC(N2CCCOC2=O)CC1	-2%[44.1 µM]
COc1ccc(CNC(=O)[C@@H]2CCC[C@@H](NC3CCOCC3)CN(C)C(=O)C2)cc1	14%[44.1 µM]
SMILES	Pf Dd2 inh
Cc1ccc2c(c1)nc1n2[C@@H](CNCc2ccncc2F)COC1	20%[44.1 µM]
COCCn1ncc(N2CCC(C(=O)N3CCC(C(N)=O)(N4CCCCC4)CC3)C2)cc1=O (stereo not given)	14%
CC(=O)N1CCOC[C@H](Oc2ccc(S(C)(=O)=O)cc2)C1	4%[44.1 µM]
Cc1cccc(NC(=O)CSc2nnc(C)c(=O)[nH]2)c1	49%
COc1cccc(Cn2c(=O)n(CC3CCC(C(=O)N4CCCCC4)CC3)c(=O)c3sccc32)c1 (stereo not given)	10µM*
CCN(CC)Cc1cnc2c(C(=O)NCc3nc(C)cs3)cnn2c1	-3%
CNC(=O)C(C)(C)N1CCC[C@H]1C(=O)N1CCCCC1	-19%[44.1 µM]
CC(=O)N1CCn2cc(C(=O)NCc3ccc(Cl)nc3)nc2C1	12%
COc1cccc(OCc2nc3c(n2Cc2ccccc2)C(=O)N(Cc2cccc(Cl)c2)CCN3)c1	13µM*
O=C(NC1CCCCC1)N1CC(c2nc(CCOCC3CC3)no2)C1	-5%
CCN(CCS(=O)(=O)c1ccc(C)cc1)C(=O)c1csc(C(C)=O)c1	21%
O=C(NC1CCCC1)N1CCC2(C1)C(=O)N(CCc1ccccc1)c1ccccc12 (stereo not given)	7.9µM*!
COc1ccc(N2CCN(CC(O)COc3c(OC)cccc3OC)CC2)cc1 (stereo not given)	12%
Cn1ncc(N2CCCC(CC(=O)NCc3ccccc3F)C2)cc1=O (stereo not given)	9%
O=C(Cn1ccn2nc3c(c2c1=O)CCCC3)NCc1ccccc1	16%
CCc1cc(=O)n(CC(=O)Nc2ccccc2C)c(-c2cccc(F)c2)n1	-13%
COc1ccc(-c2cc(N3CCC(NC(=O)c4ccc(Cl)cc4)C3)n[nH]2)cc1 (stereo not given)	i
CCC(=O)NCCC1CCN(C(=O)Nc2ccc(C)cc2)CC1	-6%
CCn1cc(C(=O)N2CCN(c3cc(C)ccc3C)CC2)c(=O)c2cc(S(=O)(=O)N3CCOCC3)ccc21	-6%
Cc1noc(C)c1CC(=O)N1CCC(OCCOc2ccc(F)cc2)CC1	37%
COC1CCN(CC2CCCCCN2)CC1 (stereo not given)	i
CCOc1ccccc1NC(=O)C1CC(=O)N(c2n[nH]c3ccccc23)C1 (stereo not given)	-14%
Cc1ccc(C)c(NC(=O)Cn2cc(S(=O)(=O)Cc3cccc(Cl)c3)c3ccccc32)c1	11%
Cc1ccc(C(CC(=O)N2CCc3ccccc3C2)c2cn(C)c3ccccc23)cc1 (stereo not given)	i
COCC(=O)NC1CCC12CCN(S(=O)(=O)C(C)C)CC2 (stereo not given)	-23%
SMILES	Pf Dd2 inh
O=C(c1ccccc1F)N1CCn2c(nn(-c3ccc(F)cc3F)c2=O)C1	2%
CS(=O)(=O)NC[C@H]1Cn2c(-c3ccc(F)cc3)cnc2CO1	-4%[44.1 µM]
Cc1ccc2nc(N(Cc3cccnc3)C(=O)c3ccco3)sc2c1	10µM*
COc1ccccc1CCC(=O)N1CCC2(CC1)N(C)C(=O)CS2(=O)=O	5%
COc1ccc(CC(=O)N2CCc3nc(-c4ccc(Cl)cc4)nc(-c4ccccc4)c3C2)cc1	i
O=C(c1ccc(F)cc1)N1CCCC(c2nc(C3CCOCC3)no2)C1 (stereo not given)	48%
CC(C)c1ccc(CC(=O)N2CCCc3ncc(C(=O)N(C)c4ccccc4)cc32)cc1	i
Cc1ccc(OCc2nc(C3CCNC3)no2)cc1 (stereo not given)	-1%
Cn1nccc1C(=O)N1CCC(N2CC3CC(C2)[C@H]2CCCC(=O)N2C3)CC1 (stereo not given in full)	2%
Cc1cc(Cn2cc3c4c(cccc42)[C@H](CC(C)C)N[C@H](C(=O)NCc2cncn2C)C3)no1	11µM*
Cn1c(CN2CCOCC2)nnc1C1CCCN(C(=O)c2cc[nH]c2)C1 (stereo not given)	-11%
CCOc1ccc(NC(=O)c2ccc(-c3ccccc3)s2)cc1	18%
Cc1ccc2c(CN3CCN(Cc4ccccc4Cl)CC3)cc(=O)oc2c1	i
Cc1c(C)n(Cc2ccccc2)c2ccc(C(=O)NCc3ccccc3F)cc12	-11%
COc1cccc(-c2ccc3c(N)c(C(=O)Nc4cc(F)ccc4F)sc3n2)c1	43%[5.79 µM]
CNC(=O)[C@@H]1C[C@H](n2cc(CNC(=O)c3ccccc3OC)nn2)CN1	15%
COCC(=O)N1CCC(O)(c2ccccc2)[C@H](N2CCCC2)C1 (stereo not given in full)	17%[5.79 µM]
